Reference: the supplement of paper PMC8285479
Where a name gives a salt, the structure may show the parent alone. ± gives the standard deviation of the averaged measurements. In all, about 1,900 compounds were measured (“normalised cell viability (NPI; 0 = phenylarsine oxide control, 1 = DMSO control)”: median about 1, lowest 2% from about 0.039 on). The list comes from a sample in which the lowest values are over-represented; it also holds similar structures and randomly drawn compounds.

Test system: NCI-H1944
Assay: normalised cell viability (NPI; 0 = phenylarsine oxide control, 1 = DMSO control) (fraction of DMSO control); NCI-H1944 is a non-small cell lung cancer line; higher = more viable cells (less compound toxicity)
Conditions: 6 days
[1] = glucocorticoid arm: hydrocortisone 2.75 uM co-treatment, compound 1 µM
[2] = glucocorticoid arm: hydrocortisone 2.75 uM co-treatment, compound 5 µM
[3] = glucocorticoid arm: hydrocortisone 2.75 uM pre-treated 2 days and continued, compound 1 µM
[4] = glucocorticoid arm: hydrocortisone 2.75 uM pre-treated 2 days and continued, compound 5 µM
[5] = glucocorticoid arm: vehicle, compound 1 µM
[6] = glucocorticoid arm: vehicle, compound 5 µM
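Note: CTB read-out in 384-well plates, triplicate wells, NPI normalised per plate against 1 µM phenylarsine oxide (0) and 0.1% DMSO (1) controls.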

Row | SMILES | normalised cell viability [1] | normalised cell viability [2] | normalised cell viability [3] | normalised cell viability [4] | normalised cell viability [5] | normalised cell viability [6]
1 | C#Cc1ccc2c(c1)C(=O)N(C)Cc1c(C(=O)OCCCOC(=O)c3ncn4c3CN(C)C(=O)c3cc(C#C)ccc3-4)ncn1-2 [Xli 093 hydrate] | 0.999 ± 0.011 | 1.01 ± 0.015 | 1 ± 0.013 | 1.01 | 0.99 ± 0.01 | 0.9967 ± 0.0015
2 | CCN1CCN(Cc2ccc(-c3cc4c(N[C@H](C)c5ccccc5)ncnc4[nH]3)cc2)CC1 | 0.812 ± 0.041 | 0.693 ± 0.043 | 0.885 ± 0.014 | 0.752 ± 0.047 | 0.8103 ± 0.0047 | 0.6 ± 0.016
3 | COc1cc(CC(=O)O)ccc1O [4-Hydroxy-3-methoxyphenylacetic acid] | 1.007 ± 0.0058 | 1.01 ± 0.014 | 1.01 ± 0.01 | 1.02 | 1.01 ± 0.01 | 1.01
4 | COc1cc(OC)c(/C=C/S(=O)(=O)Cc2ccc(OC)c(NCC(=O)O)c2)c(OC)c1 | 0.307 ± 0.021 | 0.261 ± 0.026 | 0.572 ± 0.03 | 0.572 ± 0.051 | 0.0447 ± 0.0079 | 0.0341 ± 0.0062
5 | Cc1c(F)ccc(C(=O)Nc2cc([N+](=O)[O-])ccc2N2CCN(C)CC2)c1Cl | 1.03 ± 0.011 | 0.987 ± 0.02 | 1.027 ± 0.0058 | 1 ± 0.013 | 0.9957 ± 0.0075 | 0.9963 ± 0.0047
6 | O=C(O)[C@H]1NCCC[C@H]1C(=O)O (relative stereo) [cis-Piperidine-2,3-dicarboxylic acid] | 1 ± 0.016 | 1 ± 0.022 | 1 ± 0.018 | 0.973 ± 0.0087 | 0.987 ± 0.0092 | 0.9887 ± 0.005
7 | CSC(=N)NCCC[C@H](N)C(=O)O [S-Methyl-L-thiocitrulline acetate] | 1.003 ± 0.0058 | 0.984 ± 0.028 | 1.01 ± 0.01 | 0.989 ± 0.018 | 0.9847 ± 0.0051 | 0.994 ± 0.014
8 | Nc1ncn([C@@H]2O[C@H](CO)[C@@H](O)[C@H]2O)c(=O)n1 [Azacitidine] | 1.03 | 1.11 ± 0.025 | 1 ± 0.037 | 0.952 ± 0.24 | 0.976 ± 0.011 | 0.903 ± 0.017
9 | Nc1ccn([C@@H]2O[C@H](CO)[C@@H](O)C2(F)F)c(=O)n1 [Gemcitabine hydrochloride; Gemcitabine HCl] | 0.202 ± 0.0062 | 1.04 ± 0.015 | 0.422 ± 0.044 | 1.03 | 0.0536 ± 0.0027 | 1.013 ± 0.0058
10 | Nc1ccn([C@@H]2O[C@H](CO)[C@@H](O)[C@@H]2O)c(=O)n1 | 0.178 ± 0.001 | 0.115 ± 0.0035 | 0.91 ± 0.011 | 0.31 ± 0.04 | 0.0325 ± 0.0032 | 0.0276 ± 0.0059
11 | Nc1ncn([C@@H]2O[C@H](CO)[C@@H](O)[C@H]2O)c(=O)n1 [5-azacytidine] | 1.006 ± 0.0063 | 1.03 | 1.01 ± 0.018 | 1.08 ± 0.014 | 0.972 ± 0.015 | 0.8937 ± 0.006
12 | Nc1ccn([C@@H]2O[C@H](CO)[C@@H](O)[C@@H]2O)c(=O)n1 [Cytosine-1-beta-D-arabinofuranoside hydrochloride] | 0.352 ± 0.026 | 0.163 ± 0.022 | 1.03 ± 0.017 | 0.802 ± 0.22 | 0.0913 ± 0.011 | 0.0638 ± 0.0066
13 | Nc1ncn([C@@H]2O[C@H](CO)[C@@H](O)[C@H]2O)c(=O)n1 [Azacitidine; 5-azacytidine] | 1.04 ± 0.026 | 1.11 ± 0.015 | 1.04 ± 0.01 | 1.1 ± 0.021 | 0.98 ± 0.017 | 0.766 ± 0.025
